Several values for one entry are separate records, joined by “and”; a condition that tells them apart may be missing. Equal entries are not always repeated. Out of some 5,500 compounds screened, about 2,000 (36%) were called active. Another 18% or so got no clear call; they are omitted. No stated cut-off is given here; in the data, active means normalized growth mostly below about 0.91 (no sharp cut-off); inconclusive means no clear call, values can overlap the other calls; inactive means mostly above about 0.92. The list shows a part of the results.
Assay: chemical genetic growth profiling, strain panel (AID 1159580);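 further: tested at 20 µM; growth read once vehicle control cultures reached saturation at 30 °C; 1 = growth at the plate median or of vehicle wells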
Conditions: growth OD

Measured: normalized growth

CN1CCC(=C2c3ccccc3CC(=O)c3sccc32)CC1
inactive: S. cerevisiae deletion strains, locus YKL009W, strain mrt4, stronger effect = lower value 1.02 | S. cerevisiae deletion strains, locus YKL068W, stronger effect = lower value 1.02 | S. cerevisiae deletion strains, locus YKL085W, strain MDH1 (second series), stronger effect = lower value 1.01 | S. cerevisiae deletion strains, locus YKL085W, strain MDH1, stronger effect = lower value 1.01 | S. cerevisiae deletion strains, locus YKL160W, strain elf1, stronger effect = lower value 0.987 | S. cerevisiae deletion strains, locus YKL190W, strain CNB1, stronger effect = lower value 1.01 | S. cerevisiae deletion strains, locus YKR001C, strain vps1, stronger effect = lower value 1.01 | S. cerevisiae deletion strains, locus YKR026C, strain gcn3, stronger effect = lower value 0.981 | S. cerevisiae deletion strains, locus YKR091W, strain srl3, stronger effect = lower value 0.979 | S. cerevisiae deletion strains, locus YLL001W, strain dnm1, stronger effect = lower value 0.935 | S. cerevisiae deletion strains, locus YLL026W, stronger effect = lower value 0.963 | S. cerevisiae deletion strains, locus YLL041C, strain sdh2, stronger effect = lower value 0.986 | S. cerevisiae deletion strains, locus YLR027C, strain aat2, stronger effect = lower value 0.973 | S. cerevisiae deletion strains, locus YLR039C, strain RIC1, stronger effect = lower value 0.996 | S. cerevisiae deletion strains, locus YLR058C, strain SHM2, stronger effect = lower value 1 | S. cerevisiae deletion strains, locus YLR102C, strain apc9, stronger effect = lower value 1.01 | S. cerevisiae deletion strains, locus YLR113W, strain HOG1, stronger effect = lower value 1.02 | S. cerevisiae deletion strains, locus YLR221C, strain rsa3, stronger effect = lower value 1.04 | S. cerevisiae deletion strains, locus YLR258W, strain gsy2, stronger effect = lower value 1.01 | S. cerevisiae deletion strains, locus YLR262C, strain YPT6 (second series), stronger effect = lower value 0.956 | S. cerevisiae deletion strains, locus YLR262C, strain YPT6, stronger effect = lower value 1 | S. cerevisiae deletion strains, locus YLR268W, strain sec22, stronger effect = lower value 1.03 | S. cerevisiae deletion strains, locus YLR320W, strain mms22, stronger effect = lower value 1.02 | S. cerevisiae deletion strains, locus YLR330W, strain CHS5, stronger effect = lower value 1 | S. cerevisiae deletion strains, locus YLR342W, strain FKS1 (second series), stronger effect = lower value 0.991 | S. cerevisiae deletion strains, locus YLR342W, strain FKS1, stronger effect = lower value 0.967 | S. cerevisiae deletion strains, locus YLR357W, strain rsc2, stronger effect = lower value 0.969 | S. cerevisiae deletion strains, locus YLR370C, strain arc18, stronger effect = lower value 0.971 | S. cerevisiae deletion strains, locus YLR371W, strain rom2, stronger effect = lower value 1.01 | S. cerevisiae deletion strains, locus YLR384C, strain iki3, stronger effect = lower value 0.974 | S. cerevisiae deletion strains, locus YLR418C, strain cdc73, stronger effect = lower value 0.976 | S. cerevisiae deletion strains, locus YML016C, strain PPZ1, stronger effect = lower value 1.01 | S. cerevisiae deletion strains, locus YML032C, strain rad52, stronger effect = lower value 1.02 | S. cerevisiae deletion strains, locus YML120C, strain ndi1, stronger effect = lower value 0.965 | S. cerevisiae deletion strains, locus YML124C, strain tub3, stronger effect = lower value 1.01 | S. cerevisiae deletion strains, locus YMR058W, strain fet3, stronger effect = lower value 0.979 | S. cerevisiae deletion strains, locus YMR078C, strain ctf18, stronger effect = lower value 1 | S. cerevisiae deletion strains, locus YMR125W, strain sto1, stronger effect = lower value 0.955 | S. cerevisiae deletion strains, locus YMR129W, stronger effect = lower value 0.981 | S. cerevisiae deletion strains, locus YMR205C, strain PFK2, stronger effect = lower value 0.987 | S. cerevisiae deletion strains, locus YMR223W, strain ubp8, stronger effect = lower value 0.993 | S. cerevisiae deletion strains, locus YMR231W, strain pep5, stronger effect = lower value 0.974 | S. cerevisiae deletion strains, locus YMR263W, strain SAP30, stronger effect = lower value 1.02 | S. cerevisiae deletion strains, locus YMR307W, strain GAS1, stronger effect = lower value 0.971 | S. cerevisiae deletion strains, locus YNL067W, strain RPL9B, stronger effect = lower value 1.02 | S. cerevisiae deletion strains, locus YNL071W, strain lat1, stronger effect = lower value 0.987 | S. cerevisiae deletion strains, locus YNL128W, strain TEP1, stronger effect = lower value 1.01 and 0.992 | S. cerevisiae deletion strains, locus YNL153C, strain GIM3, stronger effect = lower value 1.02 and 0.986 | S. cerevisiae deletion strains, locus YNL175C, strain NOP13, stronger effect = lower value 0.996 | S. cerevisiae deletion strains, locus YNL183C, strain NPR1, stronger effect = lower value 0.991 | S. cerevisiae deletion strains, locus YNL197C, strain WHI3, stronger effect = lower value 0.995 | S. cerevisiae deletion strains, locus YNL209W, strain ssb2, stronger effect = lower value 0.988 | S. cerevisiae deletion strains, locus YNL224C, strain SQS1, stronger effect = lower value 1.02 | S. cerevisiae deletion strains, locus YNL233W, strain BNI4, stronger effect = lower value 1.01 | S. cerevisiae deletion strains, locus YNL248C, strain rpa49, stronger effect = lower value 0.983 | S. cerevisiae deletion strains, locus YNL250W, strain rad50, stronger effect = lower value 1.01 | S. cerevisiae deletion strains, locus YNL271C, strain bni1, stronger effect = lower value 1.02 | S. cerevisiae deletion strains, locus YNL298W, strain CLA4, stronger effect = lower value 1.01 | S. cerevisiae deletion strains, locus YNL307C, strain MCK1, stronger effect = lower value 1 | S. cerevisiae deletion strains, locus YNL322C, strain KRE1 (second series), stronger effect = lower value 0.975 | S. cerevisiae deletion strains, locus YNL322C, strain KRE1, stronger effect = lower value 1.01 and 0.991 | S. cerevisiae deletion strains, locus YNR049C, strain mso1, stronger effect = lower value 0.994 | S. cerevisiae deletion strains, locus YNR052C, strain pop2, stronger effect = lower value 1.01 | S. cerevisiae deletion strains, locus YOL006C, strain TOP1, stronger effect = lower value 1.05 | S. cerevisiae deletion strains, locus YOL012C, strain htz1 1.02 | S. cerevisiae deletion strains, locus YOL147C, strain pex11, stronger effect = lower value 1 | S. cerevisiae deletion strains, locus YOR001W, strain rrp6, stronger effect = lower value 0.95 | S. cerevisiae deletion strains, locus YOR061W, strain CKA2, stronger effect = lower value 1.01 | S. cerevisiae deletion strains, locus YOR069W, strain VPS5, stronger effect = lower value 0.999 | S. cerevisiae deletion strains, locus YOR070C, strain gyp1, stronger effect = lower value 0.999 | S. cerevisiae deletion strains, locus YOR080W, strain dia2, stronger effect = lower value 0.967 | S. cerevisiae deletion strains, locus YOR083W, strain WHI5 (second series), stronger effect = lower value 1.01 | S. cerevisiae deletion strains, locus YOR083W, strain WHI5, stronger effect = lower value 0.962 | S. cerevisiae deletion strains, locus YOR106W, strain vam3, stronger effect = lower value 0.956 | S. cerevisiae deletion strains, locus YOR136W, strain idh2, stronger effect = lower value 1 | S. cerevisiae deletion strains, locus YOR144C, strain elg1, stronger effect = lower value 1 | S. cerevisiae deletion strains, locus YOR184W, strain ser1, stronger effect = lower value 0.989 | S. cerevisiae deletion strains, locus YOR231W, strain MKK1, stronger effect = lower value 1.02 | S. cerevisiae deletion strains, locus YOR265W, strain rbl2, stronger effect = lower value 0.988 | S. cerevisiae deletion strains, locus YOR270C, strain vph1, stronger effect = lower value 0.98 | S. cerevisiae deletion strains, locus YOR290C, strain snf2, stronger effect = lower value 1 | S. cerevisiae deletion strains, locus YOR316C, strain cot1, stronger effect = lower value 1.01 | S. cerevisiae deletion strains, locus YPL051W, strain arl3, stronger effect = lower value 0.991 | S. cerevisiae deletion strains, locus YPL055C, strain LGE1, stronger effect = lower value 1.01 | S. cerevisiae deletion strains, locus YPL078C, strain atp4, stronger effect = lower value 0.923 | S. cerevisiae deletion strains, locus YPL106C, strain sse1, stronger effect = lower value 0.979 | S. cerevisiae deletion strains, locus YPL240C, strain hsp82, stronger effect = lower value 0.99 | S. cerevisiae deletion strains, locus YPL241C, strain CIN2, stronger effect = lower value 1 | S. cerevisiae deletion strains, locus YPL256C, strain CLN2, stronger effect = lower value 1.04 | S. cerevisiae deletion strains, locus YPR119W, strain clb2, stronger effect = lower value 1.01 | S. cerevisiae deletion strains, locus YPR141C, strain kar3, stronger effect = lower value 1.01 | S. cerevisiae deletion strains, locus YPR163C, strain tif3, stronger effect = lower value 1.02 | S. cerevisiae deletion strains, locus YPR167C, strain met16, stronger effect = lower value 1 | S. cerevisiae deletion strains, strain wtn01, stronger effect = lower value 1.01 | S. cerevisiae strains, strain wild type, stronger effect = lower value 1.01
